Reference: PubChem BioAssay AID493131 (Broad Institute, 2011)
In all, about 340,000 compounds went through this assay and about 3,300 (0.97%) were called active. This excerpt belongs to a sample that is enriched for actives. A number with no mark means an inactive call.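 The calls were made as follows: active = mean activation above about 17%, with every replicate also reaching it (limit read from the data, passing the limit was not always enough); inconclusive = only one of the two conditions met; inactive = the rest.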

Target: Protein FosB (Mus musculus) (UniProt P13346)
Assay: activators of delta FosB homodimer, primary screen, biochemical, fluorescence polarization, TAMRA-CDK5 oligo, single point (AID 493131);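 also: fluorescence polarization rise as delta FosB binds a TAMRA Cdk5 AP-1 oligo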
Settings: purified delta FosB, at 25 µM, hits give high values, percent of positive-control signal above neutral wells

Chain of Protein FosB (Mus musculus) (P13346 whole entry, looked up): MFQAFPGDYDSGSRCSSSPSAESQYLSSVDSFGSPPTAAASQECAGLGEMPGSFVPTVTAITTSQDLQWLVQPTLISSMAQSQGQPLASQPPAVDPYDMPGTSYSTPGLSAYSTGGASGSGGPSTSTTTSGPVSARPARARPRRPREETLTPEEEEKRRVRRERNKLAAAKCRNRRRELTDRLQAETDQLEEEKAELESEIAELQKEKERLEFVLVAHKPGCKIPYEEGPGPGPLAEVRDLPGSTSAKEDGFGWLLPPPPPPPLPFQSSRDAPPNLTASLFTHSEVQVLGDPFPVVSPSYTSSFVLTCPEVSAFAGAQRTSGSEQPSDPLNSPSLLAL

Q: With `C=CCn1c2ccccc2c2nnc(SCc3[nH]c(=O)[nH]c3C(=O)CCCCC(=O)OCC)nc21` as the compound, how does the activation read?
A: -0.527%

Q: How did the activation turn out when `CN(CCNC(=O)c1cc2c(-c3ccccc3F)nn(C)c2s1)C1CCCCC1` was run?
A: -29%

Q: With `COc1ccc(C(=O)Nc2cccc(S(C)(=O)=O)c2)cc1` as the compound, how does the activation read?
A: -0.053%

Q: Which activation does the source give for `COC(=O)C(C(=O)Nc1cccc(Cl)c1C)C1CCCC1` (stereo not drawn) here?
A: 0.709%

Q: Which activation does the source give for `CC(=O)c1ccc(NC(=O)C2CC(=O)Nc3nc4ccccc4n32)cc1` (stereo not drawn) here?
A: 19.8% (active)

Q: `CCN1C(=NCCc2cccnc2)N[C@@H](c2ccccc2)C(C(=O)OC)=C1C` was tested. Which activation did it give?
A: -0.917%

Q: `CC(=NC1CCN(Cc2ccccc2)CC1)c1c(O)[nH]c(=O)[nH]c1=O` was tested. Which activation did it give?
A: 6.14%

Q: How did the activation turn out when `Cc1sc2ncnc(N3CCC(C(=O)Nc4nc5ccc(Cl)cc5s4)CC3)c2c1C` was run?
A: 43.5% (active)

Q: How did the activation turn out when `CCCCC(c1nnnn1CS(=O)(=O)c1ccc(C)cc1)N1CCC(C(N)=O)CC1` (stereo not drawn) was run?
A: -1.34%

Q: With `O=C(Cn1cnc2c(nnn2Cc2ccc(F)cc2)c1=O)NCc1ccc2c(c1)OCO2` as the compound, how does the activation read?
A: 17.6% (active)

Q: How did the activation turn out when `COc1ccccc1CNC(=O)Cn1c(=O)oc2cc(Cl)ccc21` was run?
A: 46.6% (active)

Q: For `CCCCNC(=S)N/N=C1\CCCCc2ccccc21`, which activation is on record?
A: -5.41%

Q: With `CCOC(=O)Cc1csc(SCC(=O)NC(C)C23CC4CC(CC(C4)C2)C3)n1` (stereo not drawn) as the compound, how does the activation read?
A: -21%

Q: `O=C(N/N=C/c1cccc(O)c1)c1cc2c(ccc3ccccc32)o1` was tested. Which activation did it give?
A: 36.7% (active)

Q: How did the activation turn out when `Cc1ccc(-c2nc(CS(=O)CC(=O)N3CCN(c4ncccn4)CC3)c(C)o2)cc1` (stereo not drawn) was run?
A: -11.3%

Q: `CN(CC(=O)Nc1ccc(Cl)cc1)C(=O)CNC(=O)c1ccc2ccccc2c1` was tested. Which activation did it give?
A: 38.6% (active)

Q: For `O=C1/C(=C/c2ccc3c(c2)OCO3)Oc2cc(OCC(=O)N3CC(O)C[C@H]3C(=O)O)ccc21` (stereo partly drawn), which activation is on record?
A: -7.81%

Q: With `Cc1cc(=O)[nH]c2nnnn12` as the compound, how does the activation read?
A: -4.86%

Q: How did the activation turn out when `COc1ccc(CCNC(=O)C2CCCN2C(=O)Nc2ccccc2)cc1OC` (stereo not drawn) was run?
A: 1.24%

Q: For `CCN(CC)CCNc1ccc(Cl)cc1[N+](=O)[O-]`, which activation is on record?
A: 4.58%

Q: `CCN(CC(=O)NCc1cccs1)c1nnnn1-c1ccccc1` was tested. Which activation did it give?
A: 1.6%

Q: `O=C(Nc1ccccc1)Nc1nnc(COc2ccccc2F)s1` was tested. Which activation did it give?
A: 28.4% (active)

Q: With `O=c1c2ccccc2oc2nc(C3CCCCC3)n(Cc3ccco3)c(=O)c12` as the compound, how does the activation read?
A: 34% (active)

Q: With `C/C(=N\NC(=O)c1ccccc1F)c1ccccn1` as the compound, how does the activation read?
A: -8.45%

Q: How did the activation turn out when `C=CCNC(=O)c1ccc2c3n(nc2c1)-c1ccc(C)cc1CO3` was run?
A: -4.63%

Q: For `COc1cc(C(C)=O)ccc1OC(C)C(=O)Nc1ccc(S(=O)(=O)N2CCCC2)cc1` (stereo not drawn), which activation is on record?
A: -5.8%

Q: `COc1cc(-c2nnn(CC(=O)NCc3ccccc3)n2)cc(OC)c1OC` was tested. Which activation did it give?
A: -0.135%

Q: How did the activation turn out when `Cc1ccc(NC(=O)CCC(=O)N2CCC(c3ccccc3)=N2)cc1S(=O)(=O)N1CCCCC1` was run?
A: 10.2%

Q: Which activation does the source give for `COc1ccc2c(c1)c(=Cc1ccc(N(C)C)cc1)c1cc(-c3ccccc3)[n+](C)n12` here?
A: 126% (active)

Q: `COc1cccc(CNC(=O)c2n[nH]c3ccccc23)c1` was tested. Which activation did it give?
A: -2.62%

Q: `Cc1ccc(C)c(S(=O)(=O)N(C)c2ccc(OC(=O)C3CCN(C(=O)c4ccc(F)cc4)CC3)cc2)c1` was tested. Which activation did it give?
A: -7.71%

Q: `O=C(Cc1cccs1)N/N=C/c1ccc(OCc2ccccc2)cc1` was tested. Which activation did it give?
A: -8.99%

Q: With `Cc1ccc(OCc2cc(C(=O)N(C)CCn3ccnc3C)no2)cc1C` as the compound, how does the activation read?
A: -7.77%

Q: With `CC(NC(=O)COC(=O)CCC(=O)c1ccc(Cl)cc1)c1ccccc1` (stereo not drawn) as the compound, how does the activation read?
A: -9.29%

Q: With `COc1cc(O)c2c(=O)c3c(O)c(O)ccc3oc2c1OC` as the compound, how does the activation read?
A: -1.22%

Q: How did the activation turn out when `Cc1c(C(=O)NCCN2CCOCC2)sc2nc(-c3ccc(F)cc3)cn12` was run?
A: -10.6%

Q: How did the activation turn out when `NN=C(NN=Cc1ccccc1)c1ccccc1` was run?
A: -14.8%

Q: Which activation does the source give for `Cc1ccc(C(=O)NNC(=O)c2cc3cc4ccccc4nc3s2)cc1` here?
A: 26.4% (active)

Q: Which activation does the source give for `Cn1nc(C(C)(C)C)c(NC(=O)c2sccc2Cl)c1C(C)(C)C` here?
A: -8.28%

Q: For `CCCOc1ccc(/C=N/NC(=O)C2CC2)c(OCCC)c1`, which activation is on record?
A: -10.6%

Q: For `Cc1c(/C=N\NC(=O)c2cc3ccccc3o2)c2ccccc2n1C`, which activation is on record?
A: -8.02%

Q: How did the activation turn out when `COc1ccc(NC(=O)C2CCN(S(=O)(=O)c3ccc4[nH]c(=O)oc4c3)CC2)c(OC)c1` was run?
A: 1.87%

Q: How did the activation turn out when `Cc1ccc(S(=O)(=O)NCc2ccc(C(=O)NC3CCC(C)CC3)cc2)cc1` (stereo not drawn) was run?
A: 1.88%

Q: How did the activation turn out when `CC1CCCCC1NC(=O)/C(C#N)=C/C=C/c1ccccc1[N+](=O)[O-]` (stereo not drawn) was run?
A: -2.37%

Q: For `CCOc1cc(NC(=O)c2ccccc2C(=O)O)c(OCC)cc1NC(=O)c1ccccc1F`, which activation is on record?
A: -3.46%

Q: `COc1cccc(C2CC(c3cccs3)=NN2C(=O)CSC2=NCCS2)c1OC` (stereo not drawn) was tested. Which activation did it give?
A: -11.4%

Q: Which activation does the source give for `O=C(Nn1cnc2ccccc2c1=O)c1ccc(F)cc1Cl` here?
A: -11%

Q: `CCOc1ccccc1-n1c(SCC(=O)NCc2ccco2)nnc1-c1ccncc1` was tested. Which activation did it give?
A: -2.73%

Q: Which activation does the source give for `CC(NC(=O)c1cccc(S(=O)(=O)N2CCc3ccccc3C2)c1)c1ccco1` (stereo not drawn) here?
A: 7.07%

Q: `CCOCCCNC(=O)C(NC(=O)c1ccc(=O)[nH]c1)c1ccc(Cl)cc1` (stereo not drawn) was tested. Which activation did it give?
A: -7.55%

Q: For `CC(Oc1cc2oc(=O)c3c(c2cc1Cl)CCCC3)C(=O)NCc1ccncc1` (stereo not drawn), which activation is on record?
A: -1.99%

Q: `COc1ccc(Cn2c(=O)cc(C)[nH]c2=S)cc1` was tested. Which activation did it give?
A: -1.58%

Q: With `CCN(CC)CCOc1ccc2c(c1)C(=NNC(=O)c1ccccn1)c1cc(OCCN(CC)CC)ccc1-2` as the compound, how does the activation read?
A: 79.1% (active)

Q: Which activation does the source give for `Cc1cc(NC(=O)CSc2nnc(-c3ccco3)n2N)no1` here?
A: 2.33%

Q: `CSc1ncccc1C(=O)Nc1ccc2c(c1)OCO2` was tested. Which activation did it give?
A: -5.35%

Q: For `S=c1c2[nH]cnc2ncn1CCSc1ncnc2nc[nH]c12`, which activation is on record?
A: 3.83%

Q: `O=S(=O)(Nc1ccc(OC(F)(F)F)cc1)c1cccc2nonc12` was tested. Which activation did it give?
A: 2.63%

Q: With `COc1ccc2sc(N(CCCN(C)C)C(=O)c3ccc(S(=O)(=O)N(C)C4CCCCC4)cc3)nc2c1` as the compound, how does the activation read?
A: 15.3%
